# Measured values taken from the supplement of paper PMC7156485.
# Values without a mark were called inactive.
# Test system: HCC1569
# Assay: H1.0 immunofluorescence intensity relative to DMSO (% of DMSO); higher = stronger H1.0 induction, active = 140 or more
# Conditions: concentration: 10 µM; 24 h
# Procedure, shortened: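 H1.0 nuclear intensity or cell number is stated as percent of the plate control, based on the median of replicates, and HCC1569 values were smoothed for positional effects. These came from HCC1569 and TDF cells treated with compounds at 10 µM for 24 h at 37 °C in triplicate, then fixed in 3.7% formaldehyde and stained with a rabbit anti-H1.0 antibody, an AlexaFluor 647 secondary and DAPI.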
# 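Also: TDF is a line of transformed human dermal fibroblasts of mesenchymal origin.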
row,SMILES,H1.0 immunofluorescence intensity
1,O=C(C=Cc1ccc(O)cc1)CC(=O)C=Cc1ccc(O)cc1 [Bis demethoxycurcumin],94.4
2,CN1CCN(C2Cc3ccccc3Sc3ccc(Cl)cc32)CC1.O=C(O)C=CC(=O)O (stereo not given),145 (active)
3,CNc1cc(NS(=O)(=O)c2ccc(N)cc2)nc(NC)n1.Cl.Cl [Ro 04-6790 dihydrochoride],84.4
4,O=C(/C=C/c1cccnc1)NCCCCC1CCN(C(=O)c2ccccc2)CC1,90.3
5,"C=CCn1c(=O)c2c(nc(-c3ccc(S(=O)(=O)O)cc3)n2C)n(C)c1=O [1-Allyl-3,7-dimethyl-8-p-sulfophenylxanthine]",105
6,O=c1c(-c2ccc(O)cc2)coc2cc(OC3OC(CO)C(O)C(O)C3O)cc(O)c12 (stereo not given) [Genistin],86.4
7,O=C(NCCCN1CCOCC1)c1cnn2c(-c3ccccc3)cc(-c3ccccc3)nc12,119
8,O=C([O-])C=CC(O)c1ccc(Cl)cc1.[Na+] (stereo not given),92.9
9,O=C(O)CN(CCN(CC(=O)O)CC(=O)O)CCN(CC(=O)O)CC(=O)O [Diethylenetriaminepentaacetic acid],94.6
10,Nc1nc2ccccc2c2ccccc12 [6-phenanthridinamine],117
11,CC(O)CCCC(O)C=CC1C(O)CC(=O)C1CC=CCCCC(=O)O [19(R)-Hydroxy-prostaglandin E2],92.1
12,CCC(C)C1OC2(CCC1C)CC1CC(CC=C(C)C(OC3CC(OC)C(OC4CC(OC)C(O)C(C)O4)C(C)O3)C(C)C=CC=C3COC4C(O)C(C)=CC(C(=O)O1)C34O)O2 (stereo not given) [Ivermectin],93.7
13,NC(N)=Nc1nc(CSCCC(N)=NS(N)(=O)=O)cs1 [Famotidine],89.7
14,CC(OC1OCCN(Cc2nc(=O)[nH][nH]2)C1c1ccc(F)cc1)c1cc(C(F)(F)F)cc(C(F)(F)F)c1 (stereo not given) [Aprepitant],107
15,Nc1ncnc2c1cnn2-c1ccccc1,104
16,O=S1(=O)CCN(CN2CCS(=O)(=O)NC2)CN1,94
17,"CC(C)(C)c1ccc(S(=O)(=O)Nc2ccc(-n3ccnc3)cc2)cc1 [Stem-Cell Factor/c-Kit Inhibitor, ISCK03]",99.6
18,CN1CCN(C2=Nc3ccccc3Sc3ccc(Cl)cc32)CC1 [Clothiapine],110
19,OCC1OC(OC2OC=CC3C(O)C4OC4(CO)C23)C(O)C(O)C1O (stereo not given) [Catalpol],89.4
20,CN1CCN(c2ccc3c(c2)NC(=C2C(=O)N=c4cccc(F)c4=C2N)N3)CC1,149 (active)

row,SMILES,H1.0 immunofluorescence intensity
1,NC(=O)C1=CN(C2OC(COP(=O)([O-])OP(=O)([O-])OCC3OC(n4cnc5c(N)ncnc54)C(OP(=O)([O-])[O-])C3O)C(O)C2O)C=CC1.[Na+].[Na+].[Na+].[Na+] (stereo not given) [NADPH tetrasodium],99.1
2,CC(O)(P(=O)([O-])O)P(=O)([O-])O [Etidronate],111
3,"CCCCCC=CCC=CCC=CCCCCC(=O)O [6(Z), 9(Z), 12(Z)-Octadecatrienoic Acid]",105
4,C=CC(N)CCC(=O)O (racemic),107
5,"CCCCCCCCCCCCCCCCn1cc[n+](Cc2ccccc2)c1C.[I-] [eEF-2 Kinase Inhibitor, NH125]",101
6,O=C(C=Cc1ccc(O)c(O)c1)OCCc1ccccc1,113
7,O=C1OC(=CBr)CCC1c1cccc2ccccc12 (stereo not given) [Bromoenol lactone],112
8,"O=C(CCCCCCc1ccccc1)c1ncc(-c2ccccn2)o1 [7-phenyl-1-[5-(2-pyridinyl)-1,3-oxazol-2-yl]-1-heptanone]",107
9,N#Cc1c(NC(=O)c2cccc3ccccc23)sc2c1CCCC2 [JNK Inhibitor IX],170 (active)
10,CCCCCC=CCC=CCC=CCC=CCCCC(=O)OC(CO)CO [2-Arachidonoylglycerol],99.5
11,CCCCCCCCCCCCCCCCOCC(CO)OC (stereo not given) [1-Hexadecyl-2-O-methyl-glycerol],98.4
12,COC1=CC(C)C2CC3OC(=O)CC4C(C)=C(OC)C(=O)C(C2(C)C1=O)C34C (stereo not given) [Quassin],94.8
13,CCCOc1ccc2nc(NC(=O)OC)[nH]c2c1 [Oxibendazole],154 (active)
14,CC(N=C(NC#N)Nc1ccncc1)C(C)(C)C (stereo not given) [Pinacidil],101
15,"Cl.Cl.Cl.NCCC1CCCC(CCN)N1 (stereo not given) [MDL 26,630 trihydrochloride]",85.3
16,CSc1nc2ccc3nc(NC(=O)C(c4ccccc4)c4ccccc4)sc3c2s1,94
17,COc1cc2ncnc(N3CCN(C(=O)Nc4ccc(Oc5ccccc5)cc4)CC3)c2cc1OC [PDGF Receptor Tyrosine Kinase Inhibitor III],215 (active)
18,Cc1cc(C(C)(C)C)c(O)c(C)c1CC1=NCCN1.Cl [Oxymetazoline hydrochloride],94.9
19,CN(Cc1cc(Br)cc(Br)c1N)C1CCCCC1 [Bromhexine],123
20,CCCCCCCCCCCCCCCCCCCCC(=O)O [Heneicosanoic acid],103
